# Source: PubChem BioAssay
# Compounds with a hit are over-represented: about 4.8% of the library has one in this group of screens.
# Rev-erbA mod: modulators of Rev-erb alpha DNA binding, primary screen, biochemical, FITC-DNA, fluorescence polarization, uHTS; Nuclear receptor subfamily 1 group D member 1 (Homo sapiens), P20393; Rev-erbα–FITC-DNA binding, 90 min; activity, % at 10 µM; 0.79% of 370,000 active; AID 1259318, 2017;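 active = activity above about 14%, limit read from the data; passing the limit was not always enough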;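 note: 0% = DMSO wells with 35 nM protein and 100% = DMSO wells with 750 nM protein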
# hgDAF12 agonist: H. glycines DAF-12 receptor agonists, primary screen, cell-based, luminescence, HEK293, GAL4 fusion, UAS-luciferase | Nuclear hormone receptor DAF-12 (Heterodera glycines), GAL4 fusion | HEK293 GAL4-hgDAF12 UAS-luciferase reporter, agonist luminescence; normalized to butyrate control | activation, % at 6.8 µM | 1.8% of 370,000 active;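 active = activation above a cutoff set at the mean of all screened compounds plus 3 SD, cut at about 10% in these data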;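 note: 0% = DMSO wells and 100% = sodium butyrate wells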
# hcDAF-12 act: H. contortus DAF-12 nuclear receptor activators, primary screen, cell-based, luminescence, HEK293, lit1-tk-luc reporter | HEK293 hcDAF-12 lit1-tk-luc reporter; 0% DMSO, 100% Δ7-dafachronic acid | 1.4% of 370,000 active | activation, % at 6.8 µM;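 active = activation above the mean of all tested compounds plus 3 SD, cut at about 5.5% in these data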;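 note: 100% = response to 3 µM Δ7-dafachronic acid high control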
# DAX1 inh-1: DAX1 (NR0B1) inhibitors on StAR promoter, primary screen, cell-based, luminescence, SF-1 (NR5A1), full-length DAX-1. HEK293T StAR-luciferase reporter, SF-1/DAX-1 repression relief. inhibition, % at 6.8 µM. 1.1% of 370,000 active;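 active = inhibition above the mean over all tested compounds plus 3 SD, cut at about 3.6% in these data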;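 note: 0% = DAX-1 cells with DMSO and 100% = cells lacking DAX-1 with DMSO; higher inhibition means more luminescence from relief of DAX-1 repression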
# ssDAF-12 act: S. stercoralis DAF-12 nuclear receptor activators, primary screen, cell-based, luminescence, HEK293, GRIP1 co-expression, lit1-tk-luc; HEK293 ssDAF-12/GRIP1 lit1-tk-luc reporter; % of 3 µM dafachronic acid response; activation, % at 6.8 µM; 1% of 370,000 active; AID 652126, 2013;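 active = activation above the mean over all tested compounds plus 3 SD, cut at about 0.9% in these data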;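 note: 0% = DMSO-only wells and 100% = 3 µM delta7-dafachronic acid wells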
# DAX1 inh-2: DAX1 (NR0B1) inhibitors, primary screen, cell-based, HEK293, Gal4-DAX1, luciferase luminescence; HEK293 Gal4-DAX1 luciferase reporter; inhibition, % at 6.75 µM; 0.99% of 340,000 active; AID 504766, 2011;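 active = inhibition above the mean over all tested compounds plus 3 SD, cut at about 4.2% in these data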;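 note: 0% = DAX1-transfected cells with DMSO and 100% = empty-vector control cells with DMSO; inhibition shows as a rise in luminescence from relieved DAX1 repression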
# Target sequence (P51843 207-470 limits assumed): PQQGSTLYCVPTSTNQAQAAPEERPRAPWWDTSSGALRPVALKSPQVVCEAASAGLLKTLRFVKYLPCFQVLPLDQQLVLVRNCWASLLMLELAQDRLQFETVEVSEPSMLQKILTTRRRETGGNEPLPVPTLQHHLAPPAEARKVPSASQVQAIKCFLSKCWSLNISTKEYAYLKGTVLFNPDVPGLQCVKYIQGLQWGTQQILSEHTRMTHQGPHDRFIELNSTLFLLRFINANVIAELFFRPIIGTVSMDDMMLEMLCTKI
# * hit, by the source's call; . = no result given.
SMILES,Rev-erbA mod,hgDAF12 agonist,hcDAF-12 act,DAX1 inh-1,ssDAF-12 act,DAX1 inh-2
O=C(Nc1ccc(F)cc1)OC1CC2CC1[C@H]1CCCCN1[C@H]2Cc1ccccc1 (stereo not given in full),-1,2,3,0,0,.
CCN(CC)C(=O)CCc1nnc(Cc2cccc(C(F)(F)F)c2)o1,1,13*,2,1,1,2
Oc1c(C=Nc2ccccc2)sc(=S)n1Cc1ccccc1,2,-1,-2,0,-1,0
O=C(COC(=O)c1c(F)cccc1Cl)NC1CCCCC1,9,6,2,2,1.0*,1
CN(C(=O)[C@@H](Cc1ccccc1)NC(=O)[C@H]1O[C@@H](n2ccc(=O)[nH]c2=O)[C@H](O)[C@@H]1O)C1CCCCC1,0,5,0,0,0,.
C=CCN1C(=O)c2n[nH]c(COC)c2C1c1ccc(F)cc1 (stereo not given),-3,0,3,-1,0,.
Cc1ccc(NC(=O)NNC(=O)c2cccs2)cc1,-4,7,5.8*,1,-1,0
N.N.O=C(O)C1(C(=O)O)CCC1.[Pt+2],7,.,.,.,.,.
O=C(Nc1cccnc1Cl)c1cc(-c2ccc(F)cc2)on1,18,-1,0,0,-1,5.0*
COc1ccc(-c2cc(C(=O)Nc3cccnc3Cl)no2)cc1,9,-1,-1,0,-1,0
Nc1c(Cl)cc(N=Nc2ccccc2)cc1Cl,-10,7,5,3,1.0*,1
COc1ccc(S[C@]2(C(=O)N3CCCC3)CC(=O)N(c3ccsc3)[C@@H]2c2ccc(OC)cc2)cc1,2,-1,-2,-2,-1,.
Cc1ccc(S(=O)(=O)NCCNc2ccccc2[N+](=O)[O-])cc1,4,0,-1,1,-2,4.3*
COc1ccc(C(=O)c2[nH]c(N)c(C(=O)NCCc3c[nH]c4ccccc34)c2-c2ccc(C(F)(F)F)cc2)cc1,3,5,5,0,1.9*,.
CCN1C(=O)/C(=C/C=C2/CCCN2C)OC1=S,9,13*,1,1,-1,0
COc1cccc(CNC(=O)CNC(=O)N2CC(=O)Nc3ccccc32)c1,0,1,-1,3.7*,-1,1
CC(C)c1[nH]nc2c1C(c1ccc(F)cc1)N(Cc1ccccc1)C2=O (stereo not given),-3,0,-1,0,-1,.
Cc1ccc(N/C=C/c2onc(C)c2[N+](=O)[O-])cc1,1,10,4,2,-1,5.6*
Cc1[nH]c2ccccc2c1CC(=O)Nc1ccc(Nc2cccnc2)c(-c2ccc(Oc3ccccc3)cc2)c1,-2,0,2,-1,0,.
C[C@@H]1CN(Cc2nc(-c3cccs3)no2)C[C@H](C)O1,0,2,0,1,0,9.4*
CCCC(=O)Nc1cnc(NC(=O)c2cccc(F)c2)cc1C,0,13*,4,3,1,-1
CCOC(=O)/C(=C/C=C1\Sc2ccccc2N1CC)C(C)=O,.,.,.,.,.,-2
O=C(Nc1nc2ncccn2c1-c1ccc(F)cc1)c1ccccc1,-4,-2,0,0,-1,.
O=C(NN=C(c1ccccc1)c1ccccn1)c1ccccc1,1,-10,-2,-5,-2,-3
COC(=O)CCC[C@H](C)[C@@H](NS(=O)(=O)c1ccc(C)cc1)C(C)(C)C,-2,-2,-2,0,-2,.
SMILES,Rev-erbA mod,hgDAF12 agonist,hcDAF-12 act,DAX1 inh-1,ssDAF-12 act,DAX1 inh-2
Cc1occc1C(=O)N/N=C/c1ccccn1,-2,11*,1,2,1,1
c1ccc(SCCOCCN2CCc3ccccc3C2)cc1,2,3,6.3*,1,-1,0
CCN(CC(=O)NCc1ccncc1)S(=O)(=O)c1cc(Cl)ccc1Cl,6,3,-3,0,-1,4.2*
O=C(NC1CCCCC1)C1c2ccccc2OCC(=O)N1Cc1ccco1 (stereo not given),5,1,-1,4.4*,-1,.
COc1ccc(-c2ccc3c(n2)CCCN3S(=O)(=O)c2cccs2)cc1,2,3,4,1,0,.
Cc1ccc(S(=O)(=O)NCC(=O)Nc2cccc([N+](=O)[O-])c2)cc1,3,1,5,-1,1.7*,0
Oc1ccc(-c2nnc(SCC3CCCCC3)o2)cc1,-6,11*,1,3,0,1
Cc1ccc(C=Nn2c(-c3n[nH]c4c3CCC4)n[nH]c2=S)o1,-2,2,-1,1,-1,.
Cc1cc(N)n2ncc(-c3ccccc3)c2n1,2,11*,3,2,1,3
O=c1oc2ccc3ccccc3c2cc1-c1nnc(-c2cccs2)o1,-11,11*,3,2,1,3
C=CCn1cnc2c(sc3nc(C)cc(C)c32)c1=O,2,3,0,0,-1,1
O=C(Cc1cnc2ncnn2c1)N1CCc2c([nH]c3ccccc23)C1c1ccccc1F (stereo not given),-7,-3,4,0,1.7*,-1
CCOc1ccc(-n2c(=O)[nH]c3sc4c(c3c2=O)CCCC4)cc1,7,1,0,0,-1,7.8*
Cc1noc(C(=O)Nc2ccc(F)c(Cl)c2)c1Cl,7,7,1,1,0,1
COc1ccc(-c2cc3nc4n(c(=O)c3s2)CCCCC4)cc1,3,10,5,3,0,7.8*
C=CCN1[C@H](CC(C)C)COc2cc(N3CCSCC3)ccc2S1(=O)=O,-2,-1,1,-1,-2,.
CCC[C@H]1[C@@H](OC(=O)NCc2ccc(C(F)(F)F)cc2)CC[C@@]23CCCN2C(=O)CCC[C@@H]13,3,-3,-4,.,-2,.
CC1CCc2nn(CC(=O)NCCCN3CCCCC3)cc2C1 (stereo not given),2,-1,2,0,-1,1
CC(C)[C@H](NC(=O)N1c2ccccc2NC(=O)[C@@H]1C(C)C)C(=O)N[C@@H](C(=O)O)c1ccccc1,3,4,0,0,-2,4.5*
CC(OP(=O)(O)C(NC(=O)[C@H](Cc1ccc(O)cc1)NC(=O)OC(C)(C)C)C(C)C)C(=O)O (stereo not given in full),2,0,0,.,-2,.
Cn1c(SCC(=O)c2ccccc2)ncc(C(=O)Nc2ccccc2)c1=O,6,4,2,2,1,0
